TGFb inhibitor: blocks TGF-b signaling; HepG2 CAGA-GFP TGF-b/SMAD3 reporter, GFP fluorescence, 18 h; TGF-beta stimulated, 500 pg/mL final; Potency, µM (highest dose often 46.1 µM), usual class: inhibitors; actives 1.2% (n = 410,000); AID 588855; further: nearly all actives have a fitted effect of over 65% in size
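First, reporter cells (HEPG2 CAGA-GFP) rested 2 h at 37 degrees C. Next, compounds were pinned in and TGF-beta added to 500 pg/mL final. After 18 h, GFP was imaged per cell and summed per well.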
HepG2 tox-1: HepG2 cytotoxicity, counter-screen for TGF-b inhibitors | HepG2 CAGA-GFP viability, ATP luminescence, 18 h | Potency, µM (doses to about 46.1 µM), hits mostly cytotoxic | actives 0.76% (n = 410,000) | AID 588856
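CellTiter-Glo luminescence gave cytotoxicity after 18 hours at 37 degrees C. The cells were HepG2 CAGA-GFP in 1% FBS DMEM, stimulated with 500 pg/mL TGF-beta after compound addition. %Activity was normalised to no-cell wells (complete cell-killing) and DMSO (no toxicity), and curves were fitted and classified.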
ATXN viability: cell viability loss in ATXN counter-screen; AID 651635; Potency, µM (titrated, usually from 56.7 µM), actives largely listed as cytotoxic; actives 0.49% (n = 400,000); S2 cells (HEK-293 line with an ATXN2-luciferase reporter) viability, CellTiter-Fluor protease fluorescence, 24 h; further: nearly all actives have a fitted effect of over 40% in size
ATXN2 expr inh: reduces ATXN2 reporter expression in HEK-293 cells | HEK-293 ATXN2-luciferase reporter, luminescence, 24 h | Potency, µM (highest dose often 57 µM), actives largely listed as inhibitors | actives 0.72% (n = 360,000); further: nearly all actives have a fitted effect of over 55% in size
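qHTS (up to 57 uM final) was run with 24 h compound exposure of reporter cells at 37 °C. Each well was multiplexed: SteadyGlo luminescence measured ATXN2-luciferase expression after a fluorogenic Gly-Phe-AFC viability readout (25 uM final).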
DRD3 agonist: activates the human D3 dopamine receptor; P35462; D3R DiscoveRx beta-arrestin cells, luminescence, 90 min; max activation, %; actives 0.58% (n = 410,000); in the data active means max activation above about 30%
Target sequence (P35462 whole entry, looked up): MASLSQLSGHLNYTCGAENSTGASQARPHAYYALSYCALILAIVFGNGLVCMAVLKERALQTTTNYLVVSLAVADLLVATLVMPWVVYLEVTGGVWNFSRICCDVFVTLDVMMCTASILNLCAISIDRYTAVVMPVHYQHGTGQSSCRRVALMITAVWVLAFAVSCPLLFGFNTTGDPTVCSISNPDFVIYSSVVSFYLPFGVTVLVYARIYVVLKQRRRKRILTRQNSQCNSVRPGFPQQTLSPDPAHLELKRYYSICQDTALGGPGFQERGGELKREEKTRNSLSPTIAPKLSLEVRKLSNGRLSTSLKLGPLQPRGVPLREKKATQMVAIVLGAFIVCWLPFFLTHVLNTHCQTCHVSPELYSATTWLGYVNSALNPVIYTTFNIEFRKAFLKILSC
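Agonist mode: compounds and dopamine controls were applied to plated cells for 90 min at 37 degrees C after an overnight attachment at 1500 cells/well. Luminescent read-out followed 30 - 60 minutes at room temperature with DiscoveRx detection reagent.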
D3 antag: blocks the human D3 dopamine receptor; P35462; D3R cells, DiscoveRx beta-arrestin luminescence, antagonist mode; hits give low values; max response, negative = inhibition, %; actives 2.5% (n = 360,000); AID 652054; in the data active means max response below about -50%; inconclusive means no clear call, values can overlap the other calls
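Cells expressing the human receptor were seeded at 1500 cells/well, incubated overnight at 37 degrees C in 5% CO2, then exposed to library compounds with dopamine controls for 90 minutes at 37 degrees C before luminescent detection.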
TGFb CAGA inh: TGF-b pathway inhibition, cherry-pick retest. shares compounds with TGFb inhibitor. HepG2 CAGA-GFP TGF-b reporter, GFP fluorescence, 18 h; cells stimulated with TGF-beta, 500 pg/mL. Potency, µM (titrated, usually from 46.1 µM), hits mostly inhibitors. actives 63% (n = 1,600). AID 720534; further: nearly all actives have a fitted effect of over 65% in size
HepG2 tox-2: toxic to HepG2 cells in TGF-b counterscreen | Potency, µM (highest dose often 46.1 µM), actives largely listed as inhibitors | HepG2 CAGA-GFP viability, ATP luminescence, 18 h; cells stimulated with TGF-beta, 500 pg/mL | actives 27% (n = 1,600) | shares compounds with TGFb inhibitor; further: nearly all actives have a fitted effect of over 70% in size
CCL64 TGFb inh: orthogonal confirmation of TGF-b inhibitors in CCL64 cells. CCL64 CAGA-GFP reporter, TGF-b stimulated, GFP fluorescence, 18 h. shares compounds with TGFb inhibitor. actives 41% (n = 1,600). Potency, µM (doses to about 46.1 µM), most hits filed as inhibitors; further: nearly all actives have a fitted effect of over 65% in size
TGFb COP inh: validation of TGF-b inhibitors in HepG2 COP promoter reporter; shares compounds with TGFb inhibitor; HepG2 COP-GFP TGF-b reporter, GFP fluorescence, 18 h; cells stimulated by added recombinant TGF-beta; Potency, µM (top dose mostly 46.1 µM), actives largely listed as inhibitors; actives 3% (n = 1,600); AID 720537; further: nearly all actives have a fitted effect of over 70% in size
Of the large screens only hits and unclear results are named; the others gave an inactive call (follow-up assays come after a bar, where shown). A selection: hits, their analogues and other compounds. The true share with any hit is near 4.7%. Unless noted, the call rests on the fitted dose curve; in most records, active means well fitted curve in the direction sought with a large enough effect; inconclusive means small, poorly fitted or top-dose-only effect, or another doubt; inactive means no such curve, though single readings can be large; an effect the other way counts as inactive or inconclusive.

CC(=O)Nc1ccc(N=Cc2c(O)c3ccccc3oc2=O)cc1	none
CC(C)(C)OC(=O)N1CCC(c2c(C(=O)NCc3cccs3)cnn2-c2ccc(F)cc2F)CC1	none (no result: ATXN viability, ATXN2 expr inh, D3 antag)
CC(C)C(NS(=O)(=O)c1cccs1)C(=O)NCCN1CCN(c2ccccc2)CC1 (centres undefined)	none
COCCNc1nc(N)c([N+](=O)[O-])c(NC2CCCCC2)n1	none
CC(C)C[C@H]1CNC(=S)N1CC1CCCN1C[C@H](Cc1ccccc1)N1C[C@H](Cc2ccc(O)cc2)N(CC2CCCCC2)C1=S (some centres undefined)	TGFb inhibitor 8.91µM | TGFb CAGA inh 6.51µM | HepG2 tox-2 inactive | CCL64 TGFb inh 20.6µM | TGFb COP inh inactive
C[C@H](CO)N1C[C@H](C)[C@@H](CN(C)S(=O)(=O)c2ccc(Cl)cc2)Oc2ccc(NS(=O)(=O)c3ccccc3)cc2CC1=O	TGFb inhibitor 4.47µM, ATXN viability inconclusive, ATXN2 expr inh inconclusive | TGFb CAGA inh inconclusive | HepG2 tox-2 inactive | CCL64 TGFb inh inconclusive | TGFb COP inh inactive
Cc1ccc(N2CCN(C(=O)c3ccccc3)CC2)c(C)c1	TGFb inhibitor 10µM | TGFb CAGA inh inconclusive | HepG2 tox-2 inactive | CCL64 TGFb inh 18.4µM | TGFb COP inh inactive
COc1ccc(-c2cc(-c3c(O)c(OC)c4occc4c3OC)[nH]n2)cc1OC	TGFb inhibitor 7.94µM | TGFb CAGA inh inconclusive | HepG2 tox-2 inconclusive | CCL64 TGFb inh inconclusive | TGFb COP inh inactive
CCc1ccccc1NC(=O)Nc1cc(C(=O)NCc2ccc(C(C)C)cc2)ccc1N1CCCC1	none (no result: D3 antag)
COc1cc(NC(=O)N2CCc3nc(Nc4cc(Cl)cc(Cl)c4)ncc3C2)cc(OC)c1OC	TGFb inhibitor 17.8µM, ATXN2 expr inh inconclusive | TGFb CAGA inh 20.6µM | HepG2 tox-2 inconclusive | CCL64 TGFb inh 7.31µM | TGFb COP inh inactive
Cc1ccc(N(CC(=O)Nc2ccc(C)c(Cl)c2)S(=O)(=O)c2cccs2)cc1	none (no result: D3 antag)
COc1ccc(-c2nc(CNC(=O)NC3CCCCC3)c(C)o2)cc1	none (no result: D3 antag)
O=C(NCc1ccc2c(c1)OCO2)c1nc(S(=O)(=O)Cc2ccccc2)ncc1Cl	TGFb inhibitor 10µM, ATXN viability inconclusive, ATXN2 expr inh inconclusive, D3 antag -65.8 | TGFb CAGA inh 2.31µM | HepG2 tox-2 3.66µM | CCL64 TGFb inh 2.59µM | TGFb COP inh 23.1µM
CCCc1cc(=O)n2[nH]cc(-c3ccc(Cl)cc3)c2n1	TGFb inhibitor 5µM, HepG2 tox-1 11µM, ATXN viability inconclusive, ATXN2 expr inh 10µM | TGFb CAGA inh 26µM | HepG2 tox-2 inconclusive | CCL64 TGFb inh 12µM | TGFb COP inh inactive
C[C@H](CO)N1C[C@H](C)[C@@H](CN(C)C(=O)Nc2ccc(C(F)(F)F)cc2)Oc2ccc(NS(=O)(=O)c3ccccc3)cc2C1=O	TGFb inhibitor 6.31µM, ATXN viability inconclusive, DRD3 agonist 30.8 | TGFb CAGA inh inconclusive | HepG2 tox-2 inactive | CCL64 TGFb inh inconclusive | TGFb COP inh inactive
CCc1nnc(NC(=O)CSc2nc3c([nH]c4ccccc43)c(=O)n2-c2ccc(OC)cc2)s1	none (no result: D3 antag)
O=[N+]([O-])c1c(Nc2ccc(O)cc2)cc(Cl)c2nonc12	TGFb inhibitor 2.82µM, HepG2 tox-1 5.01µM, D3 antag -160.8 (no result: ATXN viability, ATXN2 expr inh) | TGFb CAGA inh 3.26µM | HepG2 tox-2 3.66µM | CCL64 TGFb inh 2.91µM | TGFb COP inh 4.61µM
C/C(=C\c1ccccc1)CN1CCC(C(=O)N2CCC(C)CC2)CC1	none
Cc1ccc(NC(=O)CSc2nnc(-c3cc4occc4n3C)n2-c2ccccc2C)c(Cl)c1	TGFb inhibitor inconclusive (no result: ATXN viability, ATXN2 expr inh, D3 antag)
O=C1/C(=C/c2ccccc2[N+](=O)[O-])COc2ccccc21	TGFb inhibitor 7.94µM, ATXN viability 23.8µM, ATXN2 expr inh 21.2µM, D3 antag -70.7 | TGFb CAGA inh 2.06µM | HepG2 tox-2 10.3µM | CCL64 TGFb inh 2.31µM | TGFb COP inh inactive
Cc1ccc(NC(=O)c2cc(S(=O)(=O)NCCC3=CCCCC3)ccc2F)cc1	TGFb inhibitor 11.2µM, ATXN viability inconclusive | TGFb CAGA inh 18.4µM | HepG2 tox-2 inconclusive | CCL64 TGFb inh 25.9µM | TGFb COP inh inactive
CC1CN(CCOCCOc2ccccc2-c2ccccc2)CC(C)O1 (centres undefined)	none (no result: ATXN2 expr inh)
CCn1nc(C(=O)OC(C(=O)c2c[nH]c3ccccc23)c2ccccc2)c2ccccc2c1=O (centres undefined)	TGFb inhibitor 11µM | TGFb CAGA inh 21µM | HepG2 tox-2 inactive | CCL64 TGFb inh inconclusive | TGFb COP inh inactive
CS(=O)(=O)N1CCCCC1c1cc(C(=O)Nc2cccc(C#N)c2)no1 (centres undefined)	none
CCc1ccc2ncc(S(=O)(=O)c3ccc(Cl)cc3)c(N3CCN(CC)CC3)c2c1	none (no result: ATXN viability, ATXN2 expr inh, D3 antag)
COc1ccc(OC)c(CN2CCCC(C(=O)c3ccccc3SC)C2)c1 (centres undefined)	TGFb inhibitor inconclusive, ATXN viability inconclusive, ATXN2 expr inh inconclusive, D3 antag inconclusive | TGFb CAGA inh inconclusive | HepG2 tox-2 inconclusive | CCL64 TGFb inh inconclusive | TGFb COP inh inactive
CN(C)c1nc(N/N=C/c2ccccc2O)nc(Nc2ccc(F)cc2)n1	TGFb inhibitor 13µM, ATXN2 expr inh inconclusive, D3 antag -85 | TGFb CAGA inh 15µM | HepG2 tox-2 inconclusive | CCL64 TGFb inh inconclusive | TGFb COP inh inactive
O=C(Nc1ccccc1OCc1cc(=O)n2ccccc2n1)c1cccc(Br)c1	none (no result: ATXN viability, ATXN2 expr inh, D3 antag)
Nc1ncnc2c(C3OC(CO)C(O)C3O)scc12 (centres undefined)	ATXN viability inconclusive, ATXN2 expr inh inconclusive | TGFb CAGA inh 0.0164µM | HepG2 tox-2 0.0731µM | CCL64 TGFb inh 0.92µM | TGFb COP inh inactive
O=C1Cc2c([nH]c3ccc(Br)cc23)-c2ccccc2N1	TGFb inhibitor 2.8µM, ATXN viability inconclusive | TGFb CAGA inh 0.92µM | HepG2 tox-2 3.7µM | CCL64 TGFb inh 2.9µM | TGFb COP inh inactive

Compound activity deposited in PubChem by National Center for Advancing Translational Sciences (NCATS).
